Results from PubChem BioAssay (NCI).
The panel holds about 83,000 compounds, 20% with a hit somewhere; the sample as a whole holds those more often.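 48-hour exposure, single concentration, 96-well plates; percent growth endpoint where 0 means no net growth. Active: below 10.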 Unmarked numbers belong to inactive results. The source made the active and inactive calls.

How the values were obtained:
Experiment in all cases: NCI-60 one-dose screen, 48 h (100 = growth as untreated, 0 = no growth, -100 = all killed)
Settings in all cases: 10 µM unless noted
SR leukemia = test system: SR leukemia
OVCAR-5 ovarian = test system: OVCAR-5 ovarian
OVCAR-4 ovarian = test system: OVCAR-4 ovarian
SK-OV-3 ovarian = test system: SK-OV-3 ovarian
IGROV1 ovarian = test system: IGROV1 ovarian
OVCAR-3 ovarian = test system: OVCAR-3 ovarian
HS 578T breast = test system: HS 578T breast
NCI/ADR-RES ovarian = test system: NCI/ADR-RES ovarian
T-47D breast = test system: T-47D breast
BT-549 breast = test system: BT-549 breast
MDA-MB-435 melanoma = test system: MDA-MB-435 melanoma
MCF7 breast = test system: MCF7 breast
HCT-116 colon = test system: HCT-116 colon
HCC-2998 colon = test system: HCC-2998 colon
KM12 colon = test system: KM12 colon
RPMI-8226 leukemia = test system: RPMI-8226 leukemia
OVCAR-8 ovarian = test system: OVCAR-8 ovarian
SW-620 colon = test system: SW-620 colon

c1cc(C2CCCCC2)ccc1-c1cnc2nonc2n1
growth (SR leukemia): 4.98% (active)
growth (OVCAR-5 ovarian): 25.7%
growth (OVCAR-4 ovarian): 43.9%
growth (SK-OV-3 ovarian): 33.5%
growth (IGROV1 ovarian): 34.8%
growth (OVCAR-3 ovarian): 1.51% (active)
growth (HS 578T breast): 58.1%
growth (NCI/ADR-RES ovarian): -3.11% (active)
growth (T-47D breast): 20.7%
growth (BT-549 breast): 9.82% (active)
growth (MDA-MB-435 melanoma): -28.4% (active)
growth (MCF7 breast): 7.11% (active)
growth (HCT-116 colon): 4.27% (active)
growth (HCC-2998 colon): 8.72% (active)
growth (KM12 colon): 14.2%

O=C1Nc2ccc(Cl)cc2/C1=C\c1c(-c2ccc(F)cc2)nc2ccccn12
growth (RPMI-8226 leukemia): 70.4%
growth (OVCAR-8 ovarian): 22%
growth (OVCAR-5 ovarian): 37%
growth (OVCAR-4 ovarian): -69.7% (active)
growth (SK-OV-3 ovarian): -52.1% (active)
growth (IGROV1 ovarian): 20.6%
growth (OVCAR-3 ovarian): -70.4% (active)
growth (HS 578T breast): 1% (active)
growth (NCI/ADR-RES ovarian): -37% (active)
growth (T-47D breast): 9.64% (active)
growth (BT-549 breast): 15.7%
growth (MDA-MB-435 melanoma): -34.5% (active)
growth (SW-620 colon): 8.89% (active)
growth (MCF7 breast): -9.38% (active)
growth (HCT-116 colon): -78.7% (active)
growth (HCC-2998 colon): 44.7%
growth (KM12 colon): -32.1% (active)

CN(C)c1ccc(/C=C\c2cccc[n+]2C)cc1
growth (RPMI-8226 leukemia): 3.96% (active)
growth (OVCAR-8 ovarian): 28.6%
growth (OVCAR-5 ovarian): 49.5%
growth (OVCAR-4 ovarian): 34.1%
growth (SK-OV-3 ovarian): 42.2%
growth (IGROV1 ovarian): 68.8%
growth (OVCAR-3 ovarian): 9.08% (active)
growth (HS 578T breast): 61.5%
growth (NCI/ADR-RES ovarian): 105%
growth (T-47D breast): 14.6%
growth (BT-549 breast): 20.1%
growth (MDA-MB-435 melanoma): 33.6%
growth (SW-620 colon): 22.4%
growth (MCF7 breast): 39.3%
growth (HCT-116 colon): 19.3%
growth (HCC-2998 colon): 35.7%
growth (KM12 colon): 6.97% (active)

COc1nccc2c(Sc3ccccc3)nc(N)nc12
growth (RPMI-8226 leukemia): 93.2%
growth (OVCAR-8 ovarian): 101%
growth (OVCAR-5 ovarian): 107%
growth (OVCAR-4 ovarian): 99.7%
growth (SK-OV-3 ovarian): 114%
growth (IGROV1 ovarian): 114%
growth (OVCAR-3 ovarian): 119%
growth (HS 578T breast): 113%
growth (NCI/ADR-RES ovarian): 106%
growth (T-47D breast): 107%
growth (BT-549 breast): 85.9%
growth (MDA-MB-435 melanoma): 110%
growth (SW-620 colon): 109%
growth (MCF7 breast): 91.9%
growth (HCT-116 colon): 97.6%
growth (HCC-2998 colon): 106%
growth (KM12 colon): 113%

Cn1cnc([N+](=O)[O-])c1S(=O)(=O)Oc1ccccc1
growth (SR leukemia): 56.1%
growth (OVCAR-5 ovarian): 103%
growth (IGROV1 ovarian): 85.7%
growth (OVCAR-3 ovarian): 1.83% (active)
growth (HS 578T breast): 105%
growth (NCI/ADR-RES ovarian): 92%
growth (T-47D breast): 5.06% (active)
growth (BT-549 breast): 100%
growth (MDA-MB-435 melanoma): 101%
growth (SW-620 colon): 56%
growth (MCF7 breast): 84.3%
growth (HCT-116 colon): 68.4%
growth (HCC-2998 colon): 101%
growth (KM12 colon): 100%

CCOC(=O)CCN(CCC(=O)OCC)c1ccccc1
growth (SR leukemia): 104%
growth (OVCAR-5 ovarian): 92.2%
growth (SK-OV-3 ovarian): 87.1%
growth (IGROV1 ovarian): 87.4%
growth (OVCAR-3 ovarian): 85.2%
growth (HS 578T breast): 106%
growth (NCI/ADR-RES ovarian): 105%
growth (T-47D breast): 95.7%
growth (BT-549 breast): 97.9%
growth (MDA-MB-435 melanoma): 124%
growth (SW-620 colon): 103%
growth (MCF7 breast): 101%
growth (HCT-116 colon): 95.4%
growth (HCC-2998 colon): 119%
growth (KM12 colon): 93.5%

CSc1nc(N)c2[nH]c(-c3cc4ccccc4[nH]c3=O)nc2n1
growth (RPMI-8226 leukemia): 85.1%
growth (OVCAR-8 ovarian): 90.2%
growth (OVCAR-5 ovarian): 119%
growth (OVCAR-4 ovarian): 83.7%
growth (SK-OV-3 ovarian): 66.1%
growth (IGROV1 ovarian): 61.5%
growth (OVCAR-3 ovarian): 119%
growth (HS 578T breast): 94.6%
growth (NCI/ADR-RES ovarian): 94.8%
growth (T-47D breast): 72.9%
growth (BT-549 breast): 47.9%
growth (MDA-MB-435 melanoma): 102%
growth (SW-620 colon): 90.1%
growth (MCF7 breast): 65.7%
growth (HCT-116 colon): 53.9%
growth (HCC-2998 colon): 95%
growth (KM12 colon): 96.9%

CCN1C(=O)N(CC)C2C1N=C(SC)N2/N=C/C=C/c1ccccc1OC (configuration not stated)
growth (SR leukemia): 13.3%
growth (OVCAR-8 ovarian): 10.9%
growth (OVCAR-4 ovarian): 50.5%
growth (SK-OV-3 ovarian): 18.9%
growth (IGROV1 ovarian): 22.2%
growth (OVCAR-3 ovarian): -18.9% (active)
growth (HS 578T breast): 59.2%
growth (NCI/ADR-RES ovarian): -0.869% (active)
growth (T-47D breast): 54.2%
growth (BT-549 breast): 12.8%
growth (MDA-MB-435 melanoma): 2.95% (active)
growth (MCF7 breast): 12.9%
growth (HCT-116 colon): 6.51% (active)
growth (HCC-2998 colon): 10.5%
growth (KM12 colon): 4.92% (active)
